Assay results reported in PubChem BioAssay (NCI).
About 83,000 compounds went through this panel and 20% of them were active in at least one assay; those are over-represented in the sample as a whole.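 Note: values are percent growth. 100 is the growth of untreated cells, values between 100 and 0 indicate rising inhibition; between -100 and 0 indicates cell death.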 Values without a mark were called inactive. Active and inactive are the calls of the source. Rule for the calls: active = growth percent below 10; inactive = the rest.

Assays:
Test in all cases: NCI-60 one-dose screen, 48 h (100 = growth as untreated, 0 = no growth, -100 = all killed)
Conditions in all cases: 10 µM unless noted
[1] = test system: HCT-15 colon
[2] = test system: HT29 colon
[3] = test system: SNB-75 CNS
[4] = test system: SNB-19 CNS
[5] = test system: U251 CNS
[6] = test system: PC-3 prostate
[7] = test system: SK-MEL-5 melanoma
[8] = test system: UACC-62 melanoma
[9] = test system: LOX IMVI melanoma
[10] = test system: SK-MEL-28 melanoma

Row | Structure (SMILES) | growth [1] | growth [2] | growth [3] | growth [4] | growth [5] | growth [6] | growth [7] | growth [8] | growth [9] | growth [10]
1 | O=C1CCC(N2C(=O)c3cccc(NCCOCCOCCOCCC(=O)NCCCC(=O)NC(c4ccc5c(c4)OCO5)c4cc(Cl)c5cccnc5c4O)c3C2=O)C(=O)C1 (centres undefined) | 88.8% | 28.5% | 62.7% | 28.5% | 27.2% | 32.5% | 43.6% | 0.155% (active) | -37.6% (active) | 20.4%
2 | NC(=Nc1ccc(OCCCCCCCCn2cnnn2)cc1)c1ccccc1 | 14.6% |  | 45.4% | 20.8% |  | 36.2% |  | 28.3% | 23% | 65.1%
3 | C[C@H]1[C@@H](CC(=O)N[C@@H](Cc2coc3ccccc23)B(O)O)O[C@@H]2OC3(C)CC[C@H]4[C@H](C)CC[C@@H]1[C@@]24O3 | -51.7% (active) | -57.4% (active) | -19% (active) | 35% | 25.2% | 28.5% | -83.4% (active) | -75.8% (active) | -72.7% (active) | 5.12% (active)
4 | CCN1CCN(Cc2ccc(C(=O)Nc3cccc(Nc4ccc5c(OC)cccc5n4)c3)cc2C(F)(F)F)CC1 | -83.3% (active) | -67.6% (active) | -89.7% (active) | -99.7% (active) | -80.9% (active) | -38.6% (active) | -99.2% (active) | -95.1% (active) | -92.1% (active) | -100% (active)
5 | CN(C)c1nc(NCCNS(=O)(=O)c2ccc(C(=O)/C=C/c3ccc(Cl)cc3)cc2)nc(N2CCOCC2)n1 | -53% (active) | -80.6% (active) | 45.4% | 60% | -92% (active) | 21.1% | 46.2% | 52.5% | -94.3% (active) | 76.6%
6 | O=C(COc1ccc(/C=C2/C(=O)Nc3ccc(Cl)cc32)cc1)Nc1ccc(Br)cc1 | -23% (active) | -51.3% (active) | -57% (active) | 5.08% (active) | -88.4% (active) | -38.9% (active) | -14.8% (active) | 0.1% (active) | -89.4% (active) | -26.7% (active)
7 | COc1cc(CNC(=O)C[C@H](C)CCC=C(C)C)ccc1OCc1cn(-c2ccc(Cl)cc2Cl)nn1 | 79.6% | 82.3% | 7.99% (active) | 50% | 54.4% | 85% | 60.4% | 65.6% | 80.7% | 96.3%
8 | O=C(CSc1nnc(-c2ccc(-c3nc4ccc(Cl)cc4[nH]3)cc2)o1)Nc1ccc(Br)cc1 | 18.6% | 28.6% | 46% | -17.5% (active) | -89.8% (active) | -29.1% (active) | -6.99% (active) | -53.4% (active) | -100% (active) | -80.6% (active)
9 | CN(C)c1ccc(/C=C/c2n(Cc3ccc4ccccc4c3)c3ccccc3[n+]2Cc2ccc3ccccc3c2)cc1 | -84.4% (active) | -31.6% (active) | -84.3% (active) | -92.5% (active) | -67.5% (active) | -50.9% (active) | -92.2% (active) | -93.3% (active) | -95.7% (active) | -76% (active)
10 | COc1c2c(cc3c1C(CCc1ccccc1)N(C)CC3)OCO2 (centres undefined) | 9.64% (active) | -13.3% (active) | -1.4% (active) | 8.54% (active) | -32.5% (active) | 12.7% | -98.2% (active) | -24% (active) | -92% (active) | -5.44% (active)
11 | COc1ccc(S(=O)(=O)Nc2ccc(-c3ccc4c(c3)NC(=O)/C4=C\c3ccc[nH]3)cc2)cc1OC | 41.4% | 8.82% (active) | 13.9% | 3.61% (active) | -58.5% (active) | 44.5% | 20.3% | -45.9% (active) | -30.1% (active) | -90.6% (active)
12 | COc1cc(C2C(C(=O)OCc3ccccc3)=C(C)Nc3nc4ccccc4n32)cc(OC)c1OC (centres undefined) | 24.8% | 37.3% | -38.3% (active) | 20.4% | 27% | 51.7% | 17.3% | 2.04% (active) | 12.2% | 33.9%
13 | Nc1cc(-c2c[nH]c3ccc(Br)cc23)nc2cc(-c3c[nH]c4ccccc34)nn12 | -67% (active) | -54.8% (active) | -11% (active) | -77.6% (active) | -83.3% (active) | -21.1% (active) | -96.4% (active) | -89.4% (active) | -86.8% (active) | -98.5% (active)
14 | COc1ccc(Nc2nnc(-c3c[nH]c4ccccc34)o2)cc1 | 69% | 106% | 78.8% | 95.2% | 97.6% | 78.6% | 90.6% | 82.2% | 71.6% | 107%
15 | Oc1ccc(Cl)c(Nc2nc(SCCN3CCOCC3)nc3c2cnn3CC(Cl)c2ccc(Br)cc2)c1 (centres undefined) | 8.41% (active) | 6.18% (active) | 11.5% | 37.8% | 23.9% | 14.5% | 16.6% | 39.9% | -59.3% (active) | 32%
16 | Cc1cc(N=C(N)c2ccccc2)ccc1OCCCCCCCCn1ccnc1 | 7% (active) |  | 12.5% | 19.3% |  | 27.8% |  | -3.8% (active) | -80.7% (active) | -68.5% (active)
17 | O=C(CSc1nc2ccccc2c(=O)[nH]1)Nc1ccccc1C(=O)O | 86.6% | 124% | 139% | 95.7% | 101% | 110% | 94.9% | 84.8% | 84.8% | 93.7%
18 | COC(=O)c1cc(C(=O)CBr)n2c1ccc1c3ccccc3ccc12 | 39.3% | 44.6% | 90.2% | 55.5% | 39.4% | 53.1% | 53.4% | 51.2% | 31.9% | 92.3%
19 | Cc1ccc(O)cc1Nc1nc(SCCN2CCOCC2)nc2c1cnn2CC(Cl)c1ccc(Br)cc1 (centres undefined) | 0.154% (active) | -30.2% (active) | 4.06% (active) | 20.6% | 15.4% | 17% | -0.938% (active) | 15.6% | -88.4% (active) | 17.1%
